Measurements: PubChem BioAssay (NCI)
Compounds without any hit were thinned out: in the full panel of roughly 79,000, 15% have a hit. Values without a mark were called inactive. Active and inactive are the calls of the source. Rule as the data show it: active = growth inhibition above about 70%; inactive = the rest.

Legend:
[1] = NCI Yeast Anticancer Drug Screen. Data for the wt1 strain (AID 149);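 also: 0% = growth of vehicle-treated wt1 cultures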; conditions: S. cerevisiae wt1 strain (SPY 50644) growth inhibition, active compounds read high
Method in brief: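 Yeast wt1 strain exposed to compounds; growth inhibition measured relative to vehicle-treated controls.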

[2] = NCI Yeast Anticancer Drug Screen. Data for the rad50EPP+ strain (AID 151);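 also: 0% = growth of vehicle-treated control cultures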; conditions: S. cerevisiae rad50 mutant strain, active compounds read high
Method in brief: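 In this screen, rad50EPP+ yeast were exposed to compounds. Growth inhibition was scored against vehicle-treated controls.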

[3] = NCI Yeast Anticancer Drug Screen. Data for the rad50 strain (AID 155);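 also: 0% = growth of vehicle-only cultures of the same strain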; conditions: S. cerevisiae rad50 strain growth inhibition, active compounds read high
Method in brief: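 Yeast carrying a defined DNA repair defect were exposed to test compounds, and growth was compared with vehicle-treated controls to give percent inhibition.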

[4] = NCI Yeast Anticancer Drug Screen. Data for the mec2-1 strain (AID 157); conditions: S. cerevisiae mec2-1 strain, active compounds read high
Method in brief: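 Vehicle-treated cultures served as reference for growth inhibition of compound-exposed mec2-1 yeast.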

[5] = NCI Yeast Anticancer Drug Screen. Data for the rad14 strain (AID 159);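 also: 0% = growth of vehicle-treated control cultures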; conditions: S. cerevisiae rad14 strain growth inhibition, active compounds read high
Method in brief: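 Yeast cells carrying a defined DNA-repair defect were exposed to compounds, and growth inhibition was calculated relative to vehicle-treated control cultures.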

[6] = NCI Yeast Anticancer Drug Screen. Data for the sgs1 mgt1 strain (AID 161);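 also: 0% = growth of cultures given vehicle only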; conditions: S. cerevisiae sgs1 mgt1 strain, active compounds read high
Method in brief: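 Inhibition of yeast growth, normalised to vehicle-treated controls, is reported for a strain bearing genetic alterations in DNA damage repair.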

[7] = NCI Yeast Anticancer Drug Screen. Data for the cln2 rad14 strain (AID 165);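 also: 0% = growth equal to vehicle treated cultures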; conditions: S. cerevisiae cln2 rad14 strain, active compounds read high
Method in brief: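 Each compound was tested on cln2 rad14 yeast. Inhibition of growth was calculated against vehicle-exposed controls.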

[8] = NCI Yeast Anticancer Drug Screen. Data for the bub3 strain (AID 167); conditions: S. cerevisiae bub3 mutant strain, active compounds read high
Method in brief: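 Compounds were applied to a genetically altered yeast strain carrying a cell-cycle control defect. Growth inhibition was scored against vehicle-treated controls.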

[9] = NCI Yeast Anticancer Drug Screen. Data for the wt2 strain (AID 169);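 also: 0% = growth of vehicle-treated yeast cultures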; conditions: S. cerevisiae wt2 strain growth inhibition, active compounds read high
Method in brief: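 Inhibition of yeast growth was determined after compound treatment, normalised to controls receiving only vehicle.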

[10] = NCI Yeast Anticancer Drug Screen. Data for the mlh1 rad18 strain (AID 175); conditions: S. cerevisiae mlh1 rad18 strain growth inhibition, active compounds read high
Method in brief: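 Vehicle-treated cultures served as the reference for growth inhibition in a yeast strain carrying DNA damage repair alterations exposed to each compound.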

[11] = NCI Yeast Anticancer Drug Screen. Data for the rad18 strain (AID 177); conditions: S. cerevisiae rad18 mutant growth inhibition, active compounds read high
Method in brief: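 Test articles were incubated with altered yeast defective in DNA damage repair. Results are given as inhibition of growth versus vehicle.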

[12] = at 5.0 µM (retest, dose inferred, filed as 0.5)
[13] = at 50.0 µM (retest, dose inferred, filed as 5.0)

For `Cc1ccc(S(=O)(=O)N/N=C/c2c(O)ccc3ccccc23)cc1`, the growth inhibition ([1]; at 1.2 µM) was -8%, the growth inhibition ([1]; at 3.7 µM) was -15% and the growth inhibition ([1]; at 11.0 µM) was 37%. For the same molecule, the growth inhibition ([1]; at 33.0 µM) was 59%, the growth inhibition ([1]; at 100.0 µM) was 84% (active) and the growth inhibition ([2]; at 1.2 µM) was -6%. The growth inhibition ([2]; at 3.7 µM) was 3%, the growth inhibition ([2]; at 11.0 µM) was -16% and the growth inhibition ([2]; at 33.0 µM) was -8%. The growth inhibition ([2]; at 100.0 µM) was 24%, the growth inhibition ([3]; at 1.2 µM) was 19% and the growth inhibition ([3]; at 3.7 µM) was 10%. For the same molecule, the growth inhibition [3, 12] was 36%, the growth inhibition ([3]; at 11.0 µM) was 79% (active) and the growth inhibition ([3]; at 33.0 µM) was 82% (active). For the same molecule, the growth inhibition [3, 13] was 86% (active), the growth inhibition ([3]; at 50.0 µM) was 79.9% (active) and the growth inhibition ([3]; at 100.0 µM) was 78% (active). The growth inhibition ([4]; at 1.2 µM) was -1%, the growth inhibition ([4]; at 3.7 µM) was 1% and the growth inhibition [4, 12] was 53%. For the same molecule, the growth inhibition ([4]; at 11.0 µM) was 55%, the growth inhibition ([4]; at 33.0 µM) was 66% and the growth inhibition [4, 13] was 79% (active). The growth inhibition ([4]; at 50.0 µM) was 79.5% (active), the growth inhibition ([4]; at 100.0 µM) was 79% (active) and the growth inhibition ([5]; at 1.2 µM) was -14%. The growth inhibition ([5]; at 3.7 µM) was -14%, the growth inhibition ([5]; at 11.0 µM) was 59% and the growth inhibition ([5]; at 33.0 µM) was 73% (active). The growth inhibition ([5]; at 100.0 µM) was 83% (active), the growth inhibition [6, 12] was -10% and the growth inhibition [6, 13] was 91% (active). For the same molecule, the growth inhibition [7, 12] was 21%, the growth inhibition [7, 13] was 89% (active) and the growth inhibition ([8]; at 1.2 µM) was 17%. For the same molecule, the growth inhibition ([8]; at 3.7 µM) was 34%, the growth inhibition [8, 12] was 37% and the growth inhibition ([8]; at 11.0 µM) was 55%. For the same molecule, the growth inhibition ([8]; at 33.0 µM) was 70% (active), the growth inhibition [8, 13] was 85% (active) and the growth inhibition ([8]; at 100.0 µM) was 77% (active). It also gave a growth inhibition ([9]; at 1.2 µM) of -5%, a growth inhibition ([9]; at 3.7 µM) of -9% and a growth inhibition ([9]; at 11.0 µM) of 43%. For the same molecule, the growth inhibition ([9]; at 33.0 µM) was 81% (active), the growth inhibition ([9]; at 100.0 µM) was 88% (active) and the growth inhibition [10, 12] was 44%. The growth inhibition [10, 13] was 64%, the growth inhibition ([10]; at 50.0 µM) was 78.5% (active) and the growth inhibition ([11]; at 1.2 µM) was 8%. For the same molecule, the growth inhibition ([11]; at 3.7 µM) was 17%, the growth inhibition ([11]; at 11.0 µM) was 87% (active) and the growth inhibition ([11]; at 33.0 µM) was 87% (active). For the same molecule, the growth inhibition ([11]; at 100.0 µM) was 83% (active).
